Records with an inconclusive call do not appear. Where a call stands in place of a potency, no number is given. Unmarked numbers belong to inactive results. Active and inactive are the calls of the source. Calls come from the whole dose curve; as a rule, active = well fitted curve in the direction sought with a large enough effect in the repeat runs; inconclusive = weak or mixed curves; inactive = no such curve, though single readings can be large; an effect the other way counts as inactive or inconclusive.
Assays:
[1] = target: Cytochrome P450 2C9 (Homo sapiens) (UniProt P11712); assay: Cytochrome P450 Family 2 Subfamily C Member 9 (CYP2C9) small molecule antagonists: luciferase reporter qHTS assay (AID 1671198); conditions: P450-Glo CYP2C9 enzyme assay, luciferin luminescence; series mostly up to 115 µM
Summary of the method: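 CYP2C9 activity was measured with a P450-Glo proluciferin substrate. Enzyme–substrate mix was held with compound for 10 min at room temperature, then NADPH regeneration solution was added for 1 h at 37C. Luciferin product was read as luminescence.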

[2] = target: Voltage-gated inwardly rectifying potassium channel KCNH2 (Homo sapiens) (UniProt Q12809); assay: Human Ether-a-go-go-Related Gene (hERG) channel small molecule antagonists: fluorescence cell-based qHTS assay (AID 1671200); conditions: hERG-U2OS cells, FluxOR thallium flux fluorescence; series mostly up to 76.8 µM;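 for activity change, negative = inhibition: hERG-expressing U2OS cells given a thallium stimulus after FluxOR II dye loading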
Summary of the method: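 First, 1000 cells per well are seeded and cultured overnight at 37 C. Next, FluxOR II dye is loaded for 1 h at room temperature, protected from light. After 10 more minutes, stimulus is added and fluorescence is read.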

[3] = target: Cytochrome P450 1A2 (Homo sapiens) (UniProt P05177); assay: Cytochrome P450 Family 1 Subfamily A Member 2 (CYP1A2) small molecule antagonists: luciferase reporter qHTS assay (AID 1671199); conditions: P450-Glo CYP1A2 enzyme, luciferin luminescence, 1 h; series mostly up to 115 µM
Summary of the method: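 Luminescence from luciferin formed by CYP1A2 from a proluciferin substrate, read 20 min after detection reagent. Compound was pre-incubated 10 min with enzyme-substrate, and reaction started with NADPH regeneration solution for 1 h at room temperature; furafylline control.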

[4] = target: Cytochrome P450 3A4 (Homo sapiens) (UniProt P08684); assay: Cytochrome P450 Family 3 Subfamily A Member 4 (CYP3A4) small molecule antagonists: luciferase reporter qHTS assay (AID 1671201); conditions: P450-Glo CYP3A4 enzyme, luciferin luminescence, 1 h; series mostly up to 115 µM
Summary of the method: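 Enzyme and proluciferin substrate are mixed with test chemicals for 10 min, then NADPH regeneration system drives turnover for 1 h at room temperature. A detection reagent halts the reaction; luminescence after 20 min gives relative activity.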
Note: nearly all actives have a fitted effect of over 50% in size.
Potency is the fitted concentration of half-maximal effect.

Cytochrome P450 1A2 (Homo sapiens), sequence (P05177 whole entry, looked up): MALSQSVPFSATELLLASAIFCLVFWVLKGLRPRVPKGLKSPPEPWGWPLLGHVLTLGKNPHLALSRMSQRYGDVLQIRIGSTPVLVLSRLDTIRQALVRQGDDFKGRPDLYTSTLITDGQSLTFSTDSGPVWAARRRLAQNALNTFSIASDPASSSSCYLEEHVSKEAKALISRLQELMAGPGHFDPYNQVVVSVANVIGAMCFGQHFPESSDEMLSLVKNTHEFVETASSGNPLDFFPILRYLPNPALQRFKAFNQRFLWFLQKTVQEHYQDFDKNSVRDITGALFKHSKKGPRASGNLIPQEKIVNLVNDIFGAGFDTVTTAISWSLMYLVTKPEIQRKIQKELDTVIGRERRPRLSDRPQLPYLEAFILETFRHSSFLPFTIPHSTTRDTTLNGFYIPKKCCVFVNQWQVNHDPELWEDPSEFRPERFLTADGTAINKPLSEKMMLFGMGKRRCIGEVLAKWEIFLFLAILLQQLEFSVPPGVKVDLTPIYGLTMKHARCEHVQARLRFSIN
Cytochrome P450 2C9 (Homo sapiens), sequence (P11712 whole entry, looked up): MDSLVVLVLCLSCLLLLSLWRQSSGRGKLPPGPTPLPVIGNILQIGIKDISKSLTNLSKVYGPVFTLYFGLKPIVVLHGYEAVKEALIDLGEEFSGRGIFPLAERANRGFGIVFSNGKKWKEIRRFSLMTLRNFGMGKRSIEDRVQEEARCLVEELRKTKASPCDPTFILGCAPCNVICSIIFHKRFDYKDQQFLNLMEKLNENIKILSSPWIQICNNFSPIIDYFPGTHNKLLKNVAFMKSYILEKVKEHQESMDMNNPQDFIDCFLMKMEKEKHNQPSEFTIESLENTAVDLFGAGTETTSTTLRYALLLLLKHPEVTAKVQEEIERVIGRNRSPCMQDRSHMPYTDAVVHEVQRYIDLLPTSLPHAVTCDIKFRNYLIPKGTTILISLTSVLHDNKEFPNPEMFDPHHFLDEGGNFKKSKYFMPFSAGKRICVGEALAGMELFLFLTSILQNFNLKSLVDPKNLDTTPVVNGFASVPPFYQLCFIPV
Voltage-gated inwardly rectifying potassium channel KCNH2 (Homo sapiens), sequence (Q12809 whole entry, looked up): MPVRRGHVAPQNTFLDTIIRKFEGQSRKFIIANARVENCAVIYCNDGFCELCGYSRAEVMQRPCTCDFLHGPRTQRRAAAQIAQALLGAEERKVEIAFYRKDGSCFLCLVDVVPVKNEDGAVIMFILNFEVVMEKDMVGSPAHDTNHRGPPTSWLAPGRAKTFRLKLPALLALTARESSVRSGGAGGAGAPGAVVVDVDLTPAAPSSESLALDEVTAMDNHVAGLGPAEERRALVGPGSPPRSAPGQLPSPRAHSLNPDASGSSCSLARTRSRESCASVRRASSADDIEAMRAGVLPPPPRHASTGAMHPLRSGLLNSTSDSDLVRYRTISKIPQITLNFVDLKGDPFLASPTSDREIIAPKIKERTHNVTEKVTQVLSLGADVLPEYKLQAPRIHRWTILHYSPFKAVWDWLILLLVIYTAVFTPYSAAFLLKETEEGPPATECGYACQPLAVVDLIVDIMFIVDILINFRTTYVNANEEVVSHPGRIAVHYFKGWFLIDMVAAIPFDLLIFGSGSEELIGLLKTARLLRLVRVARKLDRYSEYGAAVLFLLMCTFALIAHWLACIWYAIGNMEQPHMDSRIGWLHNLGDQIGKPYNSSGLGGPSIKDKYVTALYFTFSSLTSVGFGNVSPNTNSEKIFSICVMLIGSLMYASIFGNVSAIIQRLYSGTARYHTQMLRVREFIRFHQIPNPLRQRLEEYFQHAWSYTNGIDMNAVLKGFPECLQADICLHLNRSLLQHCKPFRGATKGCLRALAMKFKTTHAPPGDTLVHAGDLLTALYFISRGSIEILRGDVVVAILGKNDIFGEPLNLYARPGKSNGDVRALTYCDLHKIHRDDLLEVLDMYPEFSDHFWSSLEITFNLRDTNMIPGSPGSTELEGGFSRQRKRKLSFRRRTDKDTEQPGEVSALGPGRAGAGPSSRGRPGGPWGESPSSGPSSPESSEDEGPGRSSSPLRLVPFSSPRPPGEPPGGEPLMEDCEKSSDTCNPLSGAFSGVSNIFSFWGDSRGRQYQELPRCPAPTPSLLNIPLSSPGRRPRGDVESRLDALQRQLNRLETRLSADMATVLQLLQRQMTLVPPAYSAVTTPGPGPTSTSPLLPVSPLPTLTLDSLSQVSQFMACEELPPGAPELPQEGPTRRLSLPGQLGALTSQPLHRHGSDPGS
Cytochrome P450 3A4 (Homo sapiens), sequence (P08684 whole entry, looked up): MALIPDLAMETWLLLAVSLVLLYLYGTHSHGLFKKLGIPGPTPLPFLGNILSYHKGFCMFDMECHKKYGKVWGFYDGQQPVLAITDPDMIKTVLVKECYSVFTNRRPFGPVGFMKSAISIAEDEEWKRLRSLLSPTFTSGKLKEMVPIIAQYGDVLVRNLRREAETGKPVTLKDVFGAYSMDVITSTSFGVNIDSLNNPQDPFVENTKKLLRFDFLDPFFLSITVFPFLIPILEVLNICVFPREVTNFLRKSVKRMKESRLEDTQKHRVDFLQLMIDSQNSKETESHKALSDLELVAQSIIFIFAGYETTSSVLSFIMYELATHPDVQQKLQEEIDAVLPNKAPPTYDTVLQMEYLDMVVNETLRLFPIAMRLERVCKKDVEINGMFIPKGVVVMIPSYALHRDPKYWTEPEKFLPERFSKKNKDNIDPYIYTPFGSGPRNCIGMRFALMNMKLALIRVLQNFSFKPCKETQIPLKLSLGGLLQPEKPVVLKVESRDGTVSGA

SMILES: CCN(CC)CCOC(=O)C1(c2ccccc2)CCCC1
- Potency [1]: inactive
- Potency [2]: inactive

SMILES: N=C(N=C(N)N)N1CCOCC1
- Potency [1]: inactive
- Potency [2]: inactive

SMILES: CC(=O)CC(=O)c1ccccc1
- Potency [1]: 35.8 µM (active)
- Potency [3]: 40.2 µM (active)
- Potency [2]: inactive
- Potency [4]: 63.7 µM (active)

SMILES: C=CCCCCCC
- Potency [1]: inactive
- Potency [3]: inactive
- Potency [2]: inactive

SMILES: O=C(O)Cc1sc(-c2ccccc2)nc1-c1ccc(Cl)cc1
- Potency [1]: 4.9 µM (active)
- Potency [2]: inactive

SMILES: CC(=O)N(O)CCCCCNC(=O)CCC(=O)N(O)CCCCCNC(=O)CCC(=O)N(O)CCCCCN
- Potency [1]: inactive
- Potency [3]: 24.5 µM (active)
- Potency [2]: inactive

SMILES: CCN(CC)CCc1nc(-c2ccccc2)no1
- Potency [1]: inactive
- Potency [2]: inactive
- Potency [4]: inactive

SMILES: CC(O)C1CCCCC1 (stereo unspecified)
- Potency [1]: inactive
- Potency [3]: inactive
- Potency [2]: inactive
- Potency [4]: inactive

SMILES: CCCCc1cc2ccccc2c(OCCN(C)C)n1
- Potency [1]: inactive
- Potency [3]: 0.436 µM (active)
- Potency [2]: 3.38 µM (active)
- Potency [4]: inactive

SMILES: CC(Cc1cccc(C(F)(F)F)c1)NCCOC(=O)c1ccccc1 (stereo unspecified)
- Potency [1]: 27.5 µM (active)
- Potency [2]: 8.49 µM (active)

SMILES: CC(C)(C)C1CCCCC1O (stereo unspecified)
- Potency [1]: inactive
- Potency [3]: inactive
- Potency [2]: inactive
- Potency [4]: inactive

SMILES: CN(C)CCCNCCCN
- Potency [1]: inactive
- Potency [3]: 35.4 µM (active)
- Potency [2]: inactive
- Potency [4]: inactive

SMILES: CC[C@H](C)[C@@H](C(=O)O)n1sc2ccccc2c1=O
- Potency [1]: inactive
- Potency [3]: 25.2 µM (active)
- Potency [2]: inactive

SMILES: CNS(=O)(=O)Cc1ccc2[nH]cc(CCN(C)C)c2c1
- Potency [1]: inactive
- Potency [3]: inactive
- Potency [2]: inactive
- Potency [4]: inactive

SMILES: CCOc1cc(OCC)c(C(=O)CCC(=O)O)cc1OCC
- Potency [1]: inactive
- Potency [3]: inactive
- Potency [2]: inactive
- Potency [4]: inactive

SMILES: CCOC(=O)CC(=O)c1cc(F)c(Cl)nc1Cl
- Potency [2]: inactive
- Potency [4]: inactive

SMILES: NCCCOCCOCCOCCCN
- Potency [2]: inactive

SMILES: O=C(C(=O)c1ccc(Br)cc1)c1ccc(Br)cc1
- activity change, negative = inhibition [1]: -0.879% [at 23.6 µM]
- activity change, negative = inhibition [2]: -1.71% [at 15.8 µM]
- activity change, negative = inhibition [4]: 4.73% [at 23.6 µM]

SMILES: Cc1cccc(Oc2ccccc2)c1
- Potency [3]: 34.7 µM (active)
- Potency [2]: 13.5 µM (active)
- Potency [4]: 34.7 µM (active)

SMILES: CC(=O)/C(C)=C/C1C(C)=CCCC1(C)C (stereo unspecified)
- Potency [3]: 79.6 µM (active)
- Potency [2]: inactive
- Potency [4]: inactive

SMILES: CC(=O)SCc1ccco1
- Potency [3]: inactive
- Potency [2]: inactive

SMILES: CCCCCCCCCCCCCCCBr
- Potency [1]: inactive
- Potency [2]: inactive
- Potency [4]: inactive

SMILES: O=C1Nc2cc(Cl)ccc2Oc2ccccc21
- Potency [3]: 1.95 µM (active)
- Potency [2]: inactive
- Potency [4]: inactive

SMILES: C1=Cc2ccccc2C1
- Potency [2]: inactive
- Potency [4]: inactive

SMILES: Cc1cccc(OCCOc2cccc(C)c2)c1
- Potency [3]: 8.45 µM (active)
- Potency [2]: inactive

SMILES: C[C@H](CCC(=O)O)[C@H]1CC[C@H]2[C@@H]3[C@H](O)C[C@@H]4C[C@H](O)CC[C@]4(C)[C@H]3CC[C@]12C
- Potency [3]: 31.8 µM (active)
- Potency [2]: inactive

SMILES: O=S1(=O)N=C(O)c2ccccc21
- Potency [2]: inactive

SMILES: NC[C@H]1O[C@H](O[C@H]2[C@H](O)[C@@H](O[C@H]3O[C@H](CO)[C@@H](O)[C@H](N)[C@H]3O)[C@H](N)C[C@@H]2N)[C@H](O)[C@@H](O)[C@@H]1O
- activity change, negative = inhibition [2]: 0.203% [at 6.97 µM]

SMILES: C=C(C)C(=O)OCCN(C)C
- Potency [3]: inactive
- Potency [2]: inactive
- Potency [4]: 36 µM (active)

SMILES: CCC(=O)OC(C)(C)C1CC=C(C)CC1 (stereo unspecified)
- Potency [2]: inactive

SMILES: CCCCOc1ccc(CC(=O)NO)cc1
- Potency [3]: 15.5 µM (active)
- Potency [2]: inactive
- Potency [4]: inactive

SMILES: N#CCCNCCC#N
- Potency [2]: inactive
- Potency [4]: inactive

SMILES: CCOc1nc2cccc(C(=O)O)c2n1Cc1ccc(-c2ccccc2-c2nn[nH]n2)cc1
- Potency [2]: inactive

SMILES: CN(C)CCCOc1nn(Cc2ccccc2)c2ccccc12
- Potency [2]: 4.25 µM (active)

SMILES: CCN(CCO)CCCC(C)Nc1ccnc2cc(Cl)ccc12 (stereo unspecified)
- activity change, negative = inhibition [2]: 9.57% [at 6.97 µM]

SMILES: Oc1ccc(Cc2ccccc2)cc1
- Potency [1]: 65.7 µM (active)
- Potency [2]: inactive
- Potency [4]: inactive

SMILES: CC1=CC(=O)/C(=C(/C)O)C(=O)O1
- Potency [1]: 63.3 µM (active)
- Potency [2]: inactive
- Potency [4]: inactive

SMILES: CCCC(C)C
- Potency [3]: 63.9 µM (active)
- Potency [2]: inactive
- Potency [4]: inactive

SMILES: Cc1ccccc1N=Nc1ccc(N=Nc2c(O)ccc3ccccc23)c(C)c1
- Potency [3]: 13.8 µM (active)
- Potency [2]: inactive
- Potency [4]: inactive

SMILES: CN(C)C/C=C(/c1ccc(Br)cc1)c1cccnc1
- Potency [2]: 13.4 µM (active)

SMILES: CCCCCCCCC(CO)CCCCCC (stereo unspecified)
- Potency [1]: 25.2 µM (active)
- Potency [2]: inactive
- Potency [4]: inactive

SMILES: CC(=O)OC/C=C/c1ccccc1
- Potency [3]: 31.7 µM (active)
- Potency [2]: inactive
- Potency [4]: inactive

SMILES: O=C(O)Cn1c(C(=O)Nc2nc(-c3ccccc3Cl)cs2)cc2ccccc21
- Potency [3]: inactive
- Potency [2]: inactive
- Potency [4]: inactive

SMILES: O=C(O)Cc1cc(I)c(Oc2ccc(O)c(I)c2)c(I)c1
- Potency [2]: inactive

SMILES: CN(C(=O)CCCOc1ccc2[nH]c(=O)ccc2c1)C1CCCCC1
- Potency [3]: inactive
- Potency [2]: inactive

SMILES: Cc1cccc(C(C)(C)C)c1O
- Potency [2]: inactive

SMILES: CC(C)CC=O
- Potency [3]: inactive
- Potency [2]: inactive

SMILES: CC(=O)[C@@]1(O)CC[C@H]2[C@@H]3C[C@H](C)C4=CC(=O)CC[C@]4(C)[C@H]3CC[C@@]21C
- Potency [3]: inactive
- Potency [2]: inactive
- Potency [4]: inactive

SMILES: OCC1CC2CC1C1CCC(CO)C21 (stereo unspecified)
- Potency [2]: inactive
- Potency [4]: inactive

SMILES: CC(C)=CCCC(C)CC=O (stereo unspecified)
- Potency [2]: inactive

SMILES: CNCC[C@@H](Oc1ccccc1C)c1ccccc1
- Potency [4]: inactive

SMILES: Cc1ccccn1
- Potency [2]: inactive

SMILES: c1ccc(-c2nc[nH]c2-c2ccccc2)cc1
- Potency [3]: 8.12 µM (active)
- Potency [2]: inactive

Reference: PubChem BioAssay (Tox21)
